This note sets out measurements from PubChem BioAssay AID588719 (Southern Research Specialized Biocontainment Screening …, 2011).

SMILES strings stand for the structures. Out of some 1,500 compounds screened, about 920 (61%) were called active. So high a share suggests a set chosen from earlier hits. The list shows a part of the results. Measured potencies and affinities stand elsewhere. Values without a mark were called inactive. No rule for the calls is given here.

The nature of the assay: Vero 76 cell cytotoxicity, dose response, cytotoxicity control for VEEV inhibitor project (AID 588719). The conditions noted are these: Vero 76 cells viability, cytotoxicity counter-screen; series mostly up to 25 µM; viability: at the top concentration. (In general: Counterscreens check selectivity or assay interference.)
For the molecule `c1ccc(CCNc2ccc3c(c2)Cc2ccccc2-3)nc1`, the “viability” value was 90.8%.

Consider `Cc1cc2ccc3ccccc3c2cc1CN(C)C`, for which the “viability” value was 84.6%.

Regarding `Cc1cccc(C(=O)Nc2ccccc2SCC2CSc3nc4ccccc4c(=O)n32)c1` (stereo not given), the “viability” value was 75.4%.

As to `O=C(CC1C(=O)NC2CCCCC2N1C(=O)c1ccc([N+](=O)[O-])cc1)Nc1ccccc1` (stereo not given), the “viability” value is 87.7%.

Turning to `CC(=O)C1C(N2CC2)CC2C3CCC4=CC(=O)CCC4(C)C3CCC21C` (stereo not given), the “viability” value was 85.9%.

In the case of `CN1CCN(/N=C/c2ccc(N(c3ccccc3)c3ccccc3)cc2)CC1`, the “viability” value is 75.6%.

Take `OC1(c2cccs2)CN(c2ccc(Br)cc2)C2=[N+]1CCCS2` (stereo not given): the “viability” value is 74%.

Turning to `Nc1ccccc1/C=C/c1ccccc1N`, the “viability” value is 81.8%.

Regarding `CN(C)CCC(=O)C(Cc1ccccc1)c1ccccc1` (stereo not given), the “viability” value is 90.7%.

As for `Cc1nn(-c2ccccc2)nc1C(=O)Nc1nnc(C(F)(F)F)s1`, the “viability” value was 74%.

For `COc1ccccc1NC(=O)c1nc(S(=O)(=O)Cc2ccccc2)ncc1Cl`, the “viability” value is 96.6%.

Take `CCCc1nnc(NC(=O)c2nc(S(=O)(=O)Cc3ccc(C)cc3)ncc2Cl)s1`: the “viability” value was 86.1%.

As for `Cc1ccc(C)c(NS(=O)(=O)c2ccc(-n3cccn3)cc2)c1`, the “viability” value was 95.8%.

Regarding `Cc1ccccc1-c1n[nH]c(=S)n1/N=C/c1ccc(-c2ccccc2Br)o1`, the “viability” value is 72.7%.

`O=C(COC(=O)c1ccc(Br)o1)NCc1ccc(Cl)cc1`: the “viability” value was 93.3%.

For `Cc1noc(C)c1NC(=O)N(C)C[C@H]1OCc2cnnn2CCCC(=O)N([C@H](C)CO)C[C@@H]1C`, the “viability” value was 93.2%.

For `CC(C)(C)C(=O)Nc1sc(-c2ccccc2)cc1C(=O)O`, the “viability” value was 72.6%.

For the molecule `Nc1cc[n+](CC(=O)c2ccc3c(c2)OCCO3)cc1`, the “viability” value was 101%.

Consider `CN(C)c1ccc(C(=O)c2ccc(N(C)C)c3ccccc23)cc1`, for which the “viability” value was 26.9%.

As for `O=C(OCC(=O)N1CCOCC1)c1ccc2[nH]c3c(c2c1)CCCC3`, the “viability” value is 96.7%.

For the molecule `COc1ccc(-n2c(O)c(C=NCCN(C)C)c(=O)[nH]c2=O)cc1`, the “viability” value was 101%.

Take `O=C(Nc1ccc(N2CCCCC2)c(Cl)c1)c1cccnc1`: the “viability” value is 73.2%.

As for `Cc1c(O)c2ccccc2oc1=O`, the “viability” value was 100%.

Consider `CC1=C(C(=O)N2CCOCC2)CC(CC(=O)NC2CCCCC2)C(=O)N1Cc1ccc(C(C)(C)C)cc1` (stereo not given), for which the “viability” value was 98.4%.

Turning to `COc1ccc(C2CC(=O)C3=C(C2)NC(C)=C(C#N)C3c2ccc(N(C)C)cc2)cc1` (stereo not given), the “viability” value was 75.9%.

For the molecule `CC(=O)/C(C#N)=C1\NC(=O)C(Cc2ccccc2)S1` (stereo not given), the “viability” value was 73.6%.

As to `CCc1nc(CN2CCCC(C(=O)Nc3ccc(-c4cccc(OC)c4)cc3)C2)c(C)[nH]1` (stereo not given), the “viability” value is 82.6%.

In the case of `COc1ccc(O)c(CN2CCCC(C(=O)Nc3cccc(-n4cccn4)c3)C2)c1` (stereo not given), the “viability” value was 81.4%.

In the case of `CN(c1ccc(OCC(=O)Nc2ccccc2C(=O)O)cc1)S(=O)(=O)c1ccc(Cl)cc1`, the “viability” value is 70.6%.

Take `COc1ccc(-c2csc(NC(=S)NC(=O)c3cccs3)n2)cc1Br`: the “viability” value was 71.7%.

Take `Cc1nn(Cc2c(Cl)cccc2Cl)c(C)c1NC(=O)c1cc(C(C)C)on1`: the “viability” value was 84.5%.

Consider `O=c1[nH]c(SCc2nc3c(cnn3-c3ccccc3)c(=O)[nH]2)nc2ccccc12`, for which the “viability” value is 43.7%.

As to `CCN(CC)P(=O)(NC(=O)C(Cl)(Cl)Cl)N(CC)CC.[Cl-].[Cl-].[Cl-].[Nd+3]`, the “viability” value was 73.9%.

`Cc1nc(/C(N)=N/OC(=O)c2ccccc2Cl)c(C(F)(F)F)o1`: the “viability” value was 91.4%.

With `C/C(N)=C(/C#N)C(=O)CSc1nnc(-c2ccc(OC(F)F)cc2)o1`, the “viability” value is 93.8%.

Turning to `COc1ccc(NC(=O)N(C)C[C@H]2Oc3cc(Br)ccc3S(=O)(=O)N([C@H](C)CO)C[C@@H]2C)cc1`, the “viability” value is 88.9%.

On to `Cc1[nH]c(=S)[nH]c(=O)c1Cc1c(O)ccc2ccccc12`, for which the “viability” value was 83.9%.

On to `CN(C)C1CCc2[nH]c3c(F)cc(F)cc3c2C1` (stereo not given), for which the “viability” value is 80.9%.

Consider `COc1ccc2c(c1)c(CCN)c(C)n2Cc1ccccc1`, for which the “viability” value is 84%.

With `Cc1ccc2nc(-c3ccc(NS(=O)(=O)c4c(C)n(C)c(=O)n(C)c4=O)cc3)sc2c1`, the “viability” value was 87.9%.

Consider `COc1cc(NC(=O)C2=C(C)OCCS2)c(Cl)cc1C(=O)NCCCN1CCCC(C)C1` (stereo not given), for which the “viability” value was 77.2%.

Take `Cc1nn2c(NCCN(C)C)c3c(nc2c1-c1ccccc1)CCC3`: the “viability” value is 72.9%.

Regarding `CCOC(=O)C(C(=O)OCC)C(c1ccccc1)N1CCN(c2ccccc2)CC1` (stereo not given), the “viability” value is 105%.

Turning to `OC1(c2cccs2)CN(c2ccc(Cl)cc2)C2=[N+]1CCCC2` (stereo not given), the “viability” value was 82%.

As for `Cc1cn([C@H]2C[C@H](O)[C@@H](CCC(=O)NCc3ccc(N(C)C)cc3)O2)c(=O)[nH]c1=O`, the “viability” value is 93.3%.

Turning to `CC(C)=CCN1CCN(Cc2nc(C(C)C)cs2)CC1CCO` (stereo not given), the “viability” value is 87%.

Consider `N=C1C(c2nc(-c3ccc(Cl)cc3)cs2)=C(O)CN1CCCN1CCOCC1`, for which the “viability” value was 77.8%.

`O=C1C(=Cc2ccccc2O)SC(=S)N1CCCN1CCOCC1`: the “viability” value was 80.4%.

For `COCCNC(=O)CCCn1c(=O)c2cc(OC)c(OC)cc2n(CC(=O)Nc2ccc(C)c(F)c2)c1=O`, the “viability” value is 94.7%.

Take `CC(C)(C)c1cc(NC(=O)c2cc(F)c(F)c(F)c2F)no1`: the “viability” value was 70.6%.

`CCN(Cc1ccncc1)C(=O)c1ccccc1NS(=O)(=O)c1ccc(Br)cc1`: the “viability” value is 86.5%.

Turning to `COc1cc(OC)cc(C(=O)NCCSc2c[nH]c3ccccc23)c1`, the “viability” value is 89.6%.

On to `COc1cc(OC)cc(C(=O)NCC(=O)OCC(=O)NC2CCCc3ccccc32)c1` (stereo not given), for which the “viability” value was 102%.

With `O=C(/C=C/c1ccccc1)c1ccccc1`, the “viability” value is 97.5%.

For `Cc1ccc(C(=O)/C=C/c2ccccc2)o1`, the “viability” value was 79.5%.

For the molecule `COc1ccc(C(=O)NCC(=O)NCc2ccc3c(c2)OCO3)cc1[N+](=O)[O-]`, the “viability” value is 83.2%.

For `O=C(COC(=O)c1ccc(O)cc1)Nc1ccc2c(c1)OCO2`, the “viability” value was 81.9%.

Consider `CCOc1ccccc1OCCC(=O)N1CCN(S(=O)(=O)c2ccccc2[N+](=O)[O-])CC1`, for which the “viability” value was 77.9%.

As for `CCCOc1ccc(Oc2nc(-c3ccncc3)nc3ccccc23)cc1`, the “viability” value was 83.4%.

For the molecule `COc1ccccc1[C@]1(C)ON(c2ccccc2C(F)(F)F)C1=O`, the “viability” value is 77%.

Turning to `[O-][n+]1onc2c1CCc1[nH]c(-c3ccccc3)nc1-2`, the “viability” value is 80.9%.

For `COc1ccc(C=CC(=O)c2c(OC)cc(OC)c(OC)c2O)cc1`, the “viability” value was 107%.

For the molecule `COc1ccc(/C=C/C(=O)c2cc3cccc(OC)c3oc2=O)cc1`, the “viability” value is 90.9%.

As to `CCOC(=O)NNc1cc(C(F)(F)F)ccn1`, the “viability” value is 99.2%.

Regarding `Cc1ccc(C(=O)Nc2ccccc2SCC2CSc3nc4ccccc4c(=O)n32)cc1` (stereo not given), the “viability” value is 74%.

On to `COc1cc2c(cc1NC(=O)c1ccc(C(C)(C)C)cc1)CCCC2`, for which the “viability” value is 76%.

Take `Cc1ccc(C(C)C)cc1OCC(=O)Nc1nnc(C2CC2)s1`: the “viability” value was 83.1%.

As to `O=c1oc2ccccc2cc1-c1csc(Nc2ccc(O)cc2)n1`, the “viability” value is 68.4%.

Consider `COc1cccc(NC(=O)c2ncc(Cl)c(Cl)c2Cl)c1`, for which the “viability” value is 84.3%.

With `CCOC(=O)c1ccccc1NC(=O)c1cn(CC)c2nc(C)ccc2c1=O`, the “viability” value is 91.6%.

As to `COc1ccc(CCn2c(-c3ccco3)nc3ccccc3c2=O)cc1OC`, the “viability” value was 89%.

Take `CCOc1ccccc1C(=O)NC(C(=O)OCn1nnc2ccccc2c1=O)C(C)C` (stereo not given): the “viability” value was 87.5%.

For `CCN1CCN(CCCNC(=O)C2CCCN(c3nc4c(C)cc(C)cc4s3)C2)CC1` (stereo not given), the “viability” value was 91.2%.

Take `COC(=O)c1c(-c2ccccc2)csc1NC(=O)c1c(-c2ccccc2)noc1C`: the “viability” value was 61.7%.

As to `CCOC(=O)c1c(NC(=O)c2c(-c3ccccc3)noc2C)sc(C)c1-c1ccccc1`, the “viability” value is 50.6%.

`CCCOc1ccc(C(=O)NNC(=S)NC(=O)c2cc(-c3ccc(Cl)cc3)nc3ccccc23)cc1`: the “viability” value is 72%.

Regarding `O=C(/C=C/c1cccc([N+](=O)[O-])c1)c1ccc2c(c1)OCCO2`, the “viability” value is 79.3%.

With `CN1C/C(=C/c2ccsc2)C(=O)/C(=C/c2ccsc2)C1`, the “viability” value is 94.4%.

For the molecule `O=C(CC(=O)N/N=C/c1ccc(F)cc1)N/N=C/c1ccc(F)cc1`, the “viability” value is 87.4%.

As for `O=C(CSC1CN(C(c2ccccc2)c2ccccc2)C1)N/N=C/c1ccc(Cl)cc1Cl`, the “viability” value is 102%.

On to `NC(=S)NN=C(c1ccc(F)cc1)C1CC1`, for which the “viability” value is 98.5%.

In the case of `CCCCCCCCCCCCCCCC(O)C(N)CO` (stereo not given), the “viability” value was 83.8%.

As to `CN1CCN(C(=O)CCN2C(=O)/C(=C\c3ccc(Cl)cc3Cl)SC2=S)CC1`, the “viability” value is 88.9%.

With `O=C(N1CCOCC1)N1c2ccccc2Sc2ccccc21`, the “viability” value was 75.8%.

With `NC(=O)c1nsc(C(=O)N(c2ccccc2F)C(C(=O)NCc2ccccc2)c2ccc(O)cc2)c1N` (stereo not given), the “viability” value is 76.7%.

In the case of `COC(=O)c1cc2c(N)c(C(=O)c3ccc(Cl)cc3)sc2nc1C(OC)OC`, the “viability” value was 82.7%.

As to `COc1cc2cc(C(=O)N3CC(COS(C)(=O)=O)c4ccc(O)cc43)[nH]c2c(OC)c1OC` (stereo not given), the “viability” value was 35.5%.

For `COC(=O)c1ccc(/C=C2/SC(=S)N(CCC(=O)N3CCOCC3)C2=O)cc1`, the “viability” value is 78.4%.

Regarding `O=C(O)c1ccccc1Nc1ccc(OC(F)F)cc1`, the “viability” value was 101%.

Take `Cc1cc(-c2ccccc2)nc(N2CCN(c3ccccn3)CC2)n1`: the “viability” value was 84.5%.

On to `COc1cc2[nH]c3c(N4CCN(c5ccccn5)CC4)ncnc3c2cc1OC`, for which the “viability” value was 85.7%.

With `Cc1nc2ccccc2nc(C)c1=NOCc1cccc(F)c1`, the “viability” value was 71.2%.

As for `Cc1ccc2oc(C(F)(F)C(F)F)cc(=O)c2c1`, the “viability” value is 96.2%.

Turning to `O=C(OCc1cn([C@@H]2C[C@H](c3ccc(Cl)cc3)N(C(=O)c3cccs3)C[C@H]2O)nn1)c1ccccc1`, the “viability” value is 83%.

In the case of `COCCNCC(=O)NC12CC3CC(CC(C3)C1)C2`, the “viability” value was 86.3%.

Turning to `CC(OCCN(C)C)C(=O)C12CC3CC(CC(C3)C1)C2` (stereo not given), the “viability” value was 90.7%.

With `Cc1ncc([N+](=O)[O-])n1CC(=O)NCCc1ccccc1`, the “viability” value is 95.3%.

Regarding `CC1N(C)c2cc(NC(=O)c3ccco3)c(P(=O)(Nc3ccc([N+](=O)[O-])cc3)N3CCOCC3)cc2C1(C)C` (stereo not given), the “viability” value was 70.7%.

Take `CCC(NC(=O)CCCc1ccccc1)c1ccccc1` (stereo not given): the “viability” value was 91.7%.

`CCOc1ccc2nc3cc(NCc4ccc(OC)cc4)ccc3c(N)c2c1`: the “viability” value is 83.8%.

Turning to `Cc1ccc(NC(=O)C2CCCN2C(=O)OC(C)(C)C)cc1C` (stereo not given), the “viability” value is 87.2%.

For `COc1ccccc1C=NN=C1c2ccccc2-c2ccccc21`, the “viability” value is 83.9%.

With `COc1cccc(-c2ccc(NC(=O)C3CCCN(Cc4cnn(C)c4)C3)cc2)c1` (stereo not given), the “viability” value is 72.5%.

With `COc1cccc(-c2ccc(NC(=O)C3CCCN(Cc4cnn(C)c4C)C3)cc2)c1` (stereo not given), the “viability” value was 80.3%.

For the molecule `O=C1C2CCCN2C(c2ccc(F)cc2)N1c1ccc(Cl)cc1` (stereo not given), the “viability” value was 79.2%.

By viability is commonly meant a read-out of living cells in per cent, often relative to untreated cells.
